Screens as filed in PubChem BioAssay.
HSF1 activator – HSF-1 activators, primary screen, NIH3T3-HGL cells, MG132 stress, luminescence, single point; hit rate 1.7% among 300,000; activation, % at 9 µM; NIH3T3-HGL HSF-1 luciferase reporter, 8 h; 100% = twice DMSO control signal; AID 504408, 2011;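 active = mean replicate activation of at least 50% with a set share of replicates each reaching 50%; inconclusive = only one of those two conditions met; inactive = mean below 50% and too few replicates reaching it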;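 also: 0% = median of the neutral control wells and 100% = twice that signal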
pCIP destab – p/CIP-EGFP fusion destabilizers, primary screen, fluorescence, F442A cells; hit rate 0.01% among 290,000; AID 1984, 2009; Q05BA5; decrease of EGFP signal, % at 10 µM; 16 h;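 active = EGFP signal decrease of at least 30% at 10 µM or well 3 SD below plate mean, unless failing retest; inactive = the rest, including hits failing retest or dose response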
NALP1 inh – NALP1 inflammasome inhibitors in reconstituted yeast, colorimetric, S. cerevisiae, triplicate retest | S. cerevisiae NALP1/ASC/caspase-1 growth, X-gal OD620, 72 h | inhibition, % at 10 µM | hit rate 0.61% among 280,000; in the data active = inhibition mostly above about 24%, no sharp cut-off; inactive = mostly below about 32%
HSF1 inhib – HSF1 inhibitors in luciferase reporter cells, primary screen, cell-based, NIH3T3, luminescence. hit rate 0.77% among 300,000. AID 2098, 2009. NIH3T3-HGL HSE-luciferase, MG132-induced, luminescence 8 h; hits give low values. activity change, negative = inhibition, % at 7.5 µM (by protocol);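 active = more than half of replicate wells show activity change below -50%, luminescence cut by over half; inconclusive = some wells, but at most half, below -50%; inactive = no replicate well below -50%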;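 also: luciferase reports HSF-1 transcriptional activity via heat shock element; 0% = median of DMSO wells and -100% = zero luminescence signal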
HSP90 refold inh – HSP90 inhibitors, primary screen, cell lysate, luminescence | Heat shock protein HSP 90 (rabbit reticulocyte lysate; luciferase refolding) | Rabbit reticulocyte lysate, luciferase refolding luminescence, 3 h | inhibition, % at 5.6 µM | hit rate 0.91% among 290,000 | AID 1789, 2009;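 active = inhibition above the screen-wide mean plus 3 SD, computed separately per campaign, cut at about 16% in these data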;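 also: 0% = DMSO wells and 100% = 60 µM geldanamycin wells; inhibitors lower the luminescence because luciferase stays unfolded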
Hsp70 activator – Hsp70 transcriptional activators, primary screen, cell-based, HeLa, Hsp70 promoter luciferase, luminescence, 10 µM | AID 1203, 2008 | activation, % at 10 µM | hit rate 0.04% among 200,000 | HeLa Hsp70 promoter luciferase reporter; scaled: vehicle 0, proteasome-inhibitor control 100%;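 active = activation above the mean across all tested compounds plus 3 SD, cutoff set per campaign, cut at about 5.5% in these data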;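 also: 100% = MG132 at 30 µM as the positive control and 0% = DMSO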
Active calls of the source: *; ? = inconclusive; · = not tested or not shown. The list is not random: actives were taken first. Their share in the collection is about 3.8%.

SMILES | HSF1 activator | pCIP destab | NALP1 inh | HSF1 inhib | HSP90 refold inh | Hsp70 activator
Cc1oc(C)c(C(=O)O)c1C(=O)O | -3.6 | 1.9 | 11.4 | -3.0 | -5.4 | ·
COc1ccc(NC(=O)C2Cc3ccccc3C(=O)O2)cc1 (configuration not stated) | -76.1 | -7.8 | 4.3 | -70.9* | · | ·
Cc1ccc(NC(=O)C(=O)NCCCN2CC(C(=O)O)CC2=O)cc1 (configuration not stated) | -15.7 | -10.4 | 11.7 | -2.5 | -2.3 | ·
CCSc1nnc(N2C(=O)c3ccc(C(=O)c4ccc(C(=O)O)cc4)cc3C2=O)s1 | 2.0 | -3.6 | 8.9 | 3.8 | -3.3 | ·
COc1ccc(OC)c2c1cc(C(=O)N[C@@H](C)C(=O)N[C@@H](C(=O)O)c1ccccc1)n2C | 9.7 | 6.8 | 7.6 | -6.4 | -0.8 | ·
O=C(N/N=C/c1ccccn1)NC12CC3CC(CC(C3)C1)C2 | 6.7 | 2.7 | 14.7 | 7.0 | -1.0 | ·
COc1ccccc1NC(=O)c1ccc(N2CC3CC(C2)c2cccc(=O)n2C3)c(NC(=O)c2ccncc2)c1 (configuration not stated) | -65.7 | -2.2 | 22.5 | -56.8* | 1.0 | ·
CCOC(=O)C1(Cc2ccc(OC)cc2)CCN(C(=O)c2cc3ccccc3[nH]2)CC1 | 77.3* | -1.5 | 30.4 | 56.3 | -0.1 | -0.2
COc1cc(/C=N/Nc2nc3ccccc3s2)ccc1OC(=O)c1ccccc1F | 84.7* | -14.9 | -4.9 | 65.7 | 4.7 | -0.3
Cc1ccc(CNC(=O)C(C)C2Sc3ccccc3NC2=O)cc1 (configuration not stated) | -5.7 | -4.9 | · | -3.0 | -2.0 | ·
CCc1[nH]nc2c1C1(CCN(C(=O)OCc3ccccc3)CC1)C(C#N)=C(N)O2 | 55.2* | 13.4 | -3.8 | 7.3 | -2.3 | -0.1
Cc1cnc(C(=O)Nc2ccc(F)c(F)c2)cn1 | 18.7 | -7.1 | 38.5 | 6.2 | -2.7 | 0.3
O=C(OCn1ncc(Cl)c(Cl)c1=O)c1ccc(C(F)(F)F)cc1 | 26.7 | 5.6 | -0.3 | 9.2 | -1.2 | 0.3
CCC(Sc1nc(N)c(NC(=O)c2ccc(Br)o2)c(=O)[nH]1)C(=O)O (configuration not stated) | -6.5 | -16.2 | 7.3 | -2.6 | 2.1 | ·
COc1ccc(CCNCc2cc(C)n(-c3ccc(OC)cc3)c2C)cc1 | 66.9* | -1.1 | 31.6 | 17.6 | 5.1 | ·
COc1cc(C(=O)NCCOc2ccccc2C)c(Br)c(OC)c1OC | 12.8 | -8.7 | 21.3 | 11.1 | -2.7 | -0.2
CCOC(=O)NC(=O)/C(C#N)=N/Nc1c(F)cccc1F | 64.2* | -5.4 | -10.4 | 25.0 | 1.6 | -0.3
O=C(COC(=O)c1ccccc1C(=O)c1ccccc1)NCCc1ccccc1 | 55.4* | -13.9 | 19.3 | 16.9 | 0.6 | -0.4
COc1cc(NC(=S)N2CCCC2)cc(OC)c1 | · | 4.7 | -9.4 | · | 16.6* | ·
Cc1c(C(=O)O)c(C(=O)O)nc2ccc(N3CCOCC3)cc12 | -6.0 | -14.4 | -4.5 | -5.9 | -1.4 | 0.0
Cc1ccc(C(=O)O)cc1N1C(=O)c2cccc3c([N+](=O)[O-])ccc(c23)C1=O | -10.2 | -27.9 | 14.2 | -9.3 | 3.0 | ·
Cc1ccc2c(c1)CC(C)N2S(=O)(=O)c1nnc(NC(=O)CC(C)C)s1 (configuration not stated) | -6.3 | 5.3 | 32.5 | -2.1 | 7.1 | ·
Cc1ccccc1Nc1nnc(SCc2cc(=O)n3ccsc3n2)s1 | 19.6 | -10.6 | 26.7* | 10.2 | 1.4 | -0.1
Cc1ccc(Cl)cc1N1CCN(C(=O)c2noc(C(C)C)c2[N+](=O)[O-])CC1 | -27.6 | -3.0 | -11.1 | -12.9 | 4.9 | ·
Cc1ccc(/C=N/NC(=O)c2c[nH]c3ccccc23)s1 | 40.4 | -1.7 | 7.6 | 25.1 | -0.4 | 0.6
SMILES | HSF1 activator | pCIP destab | NALP1 inh | HSF1 inhib | HSP90 refold inh | Hsp70 activator
COC(=O)c1ccc(-c2nc3ccccc3[nH]2)cc1 | 61.4* | 0.0 | 45.5 | 38.2 | 9.9 | -0.1
CS(=O)(=O)c1sc(C#N)c2c1C(=O)CC(c1ccccc1)C2 (configuration not stated) | 88.5* | -3.3 | -12.2 | 72.0 | 0.3 | ·
Nc1cc(N)nc(SCCOc2ccccc2F)n1 | 66.4* | 12.3 | 12.4 | 43.1 | 4.5 | -0.2
CCCC[C@@H](CNC)NC[C@H](Cc1ccc(O)cc1)NCCc1ccc(OCC)cc1 | -83.5 | 0.6 | 15.4 | -79.6* | -1.2 | ·
CC(=O)C1=C(C)NC(SCC(=O)c2ccc(Cl)cc2)=C(C#N)C1c1ccco1 (configuration not stated) | 29.5 | 2.7 | -9.7 | 21.0 | 2.9 | -0.2
Cc1ccc(C)c(S(=O)(=O)N2CCC3(CC2)OCCO3)c1 | -5.6 | -13.5 | -10.8 | -3.9 | -2.5 | ·
O=C(NCc1ccncc1)C1CCN(S(=O)(=O)c2cccc(C(F)(F)F)c2)CC1 | -61.8 | -10.9 | 1.2 | -53.3* | 1.4 | ·
CC(=O)c1cccc(NC(=O)C2CC(=O)N(Cc3ccccc3)C2)c1 (configuration not stated) | -6.1 | -10.5 | 7.0 | 3.3 | -1.8 | 0.0
CC(=O)c1cccc(NC(=O)COc2ccccc2C(=O)c2cc(C#N)c(=O)n(C3CCCCC3)c2)c1 | -15.2 | -4.9 | 17.8 | -3.4 | 3.1 | -0.3
CCSC1(SCC)N=C(N)C2(C#N)C(c3ccc(F)cc3)C12C#N (configuration not stated) | 82.5* | 9.3 | 15.0 | 74.1 | 0.9 | 0.1
CCCn1ncc(C(=O)N(C)C2CCCN(Cc3ccccc3F)C2)c1C (configuration not stated) | -3.8 | -3.7 | 3.2 | -4.1 | -2.8 | ·
C/C(N)=C(/C#N)C(=O)COC(=O)c1cc(C)n(-c2ccc(F)cc2)c1C | 84.2* | -16.8 | · | 52.4 | 0.2 | -0.1
C/C(=N\n1c(C)nc2ccccc2c1=O)c1ccc(N)cc1 | 26.6 | · | · | 10.0 | · | ·
NS(=O)(=O)c1cccc(NC(=O)Cn2nc(C(=O)O)c3ccccc3c2=O)c1 | -2.6 | -4.9 | 5.4 | -2.3 | -0.7 | ·
COc1ccc(NC(=O)C(NC(=O)c2ccc(=O)[nH]c2)c2ccc(C)cc2)cc1 (configuration not stated) | -8.5 | 3.4 | 32.8 | -5.6 | -6.5 | -0.4
CC(=O)Nc1ccccc1OC(C)C(=O)N1CC(C)CC(C)C1 (configuration not stated) | 113.6* | -7.3 | -3.9 | 55.5 | -1.2 | ·
COc1cccc(N(C(=O)CCl)C(C(=O)NCCc2ccccc2)c2cccs2)c1 (configuration not stated) | -92.7 | 0.6 | 12.9 | -92.3* | 6.1 | -0.3
Cc1c([N+](=O)[O-])cnc(Sc2ccccc2)c1[N+](=O)[O-] | 5.7 | · | · | -3.8 | · | ·
CCC(C)[C@H](N)c1nnc(SCC(=O)Nc2cccc(Cl)c2)o1 (some centres not stated) | 108.1* | -1.4 | 2.5 | 72.1 | 1.6 | -0.3
Cc1cccc(NC(=O)CSc2nnc(NC(=O)CN3CCCCC3)s2)c1 | -8.6 | 7.3 | 6.3 | -5.4 | 2.3 | -0.1
Cc1ccc2[nH]cc(CCNC(=O)CN3C(=O)c4ccccc4C3=O)c2c1 | 73.3* | 1.6 | · | 24.0 | -2.1 | -0.2
Cc1cc(C(=O)CN2C(=O)NC3(CCCCC3)C2=O)c(C)n1Cc1ccco1 | 89.2* | 0.2 | -15.9 | 43.8 | -1.6 | 0.4
O=C1NC(c2ccc(O)cc2)Nc2ccccc21 (configuration not stated) | 17.8 | -5.3 | 19.5 | 12.0 | -1.7 | ·
O=C(NCCc1ccc([N+](=O)[O-])cc1)c1ccccc1 | 9.5 | -9.5 | 34.0* | 7.0 | 4.3 | ·
